Structures can show the parent of a compound that is named as a salt.

The test system of the test is Danio rerio larvae (5 dpf). The experiment in a line: activity during first hour (no stimuli), difference vs DMSO (percentage points (treated minus DMSO)); higher = more of the behaviour than the DMSO vehicle control. Particulars: 10 µM; exposure time: 3 h pre-incubation + 3 h imaging. The protocol:
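5-dpf wild-type zebrafish larvae were imaged in 96-well plates. They were treated with 190 Tocris FDA-approved drugs at 10 µM (1 µl/ml DMSO) for 3 h before and 3 h during imaging at 28.5 °C, 48 larvae per drug. Automated image analysis gave % time moving and optomotor responses. Values are drug group mean minus DMSO vehicle mean (n=844), in percentage points, for 10 behaviours.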
As to `COc1cc(N)c(Cl)cc1C(=O)NC1CCN(CCCOc2ccc(F)cc2)CC1OC` (stereo not given) [Cisapride], the “activity during first hour” value is 1.47.

Turning to `Cc1nnc(C(C)C)n1C1C[C@H]2CC[C@@H](C1)N2CC[C@H](NC(=O)C1CCC(F)(F)CC1)c1ccccc1` (stereo in doubt) [Maraviroc], the “activity during first hour” value was -3.61. As for `CC1(C)O[C@@H]2[C@@H](CO[C@@]3(COS(N)(=O)=O)OC(C)(C)O[C@@H]23)O1` [Topiramate], the figure is 10.7; as for `CC(C)(C)NC(=O)[C@@H]1C[C@@H]2CCCC[C@@H]2CN1C[C@@H](O)[C@H](Cc1ccccc1)NC(=O)[C@H](CC(N)=O)NC(=O)c1ccc2ccccc2n1` [Saquinavir mesylate], -9.81. In the case of `CC(C)N(CCCCOCC(=O)NS(C)(=O)=O)c1cnc(-c2ccccc2)c(-c2ccccc2)n1` [Selexipag] it was 4.1; in that of `COc1ccc([C@@H]2Sc3ccccc3N(CCN(C)C)C(=O)[C@@H]2OC(C)=O)cc1` [Diltiazem hydrochloride], -3.56; in that of `CC(c1cc2ccccc2s1)N(O)C(N)=O` (stereo not given) [Zileuton], -0.123. In the case of `C#C[C@]1(O)CC[C@H]2[C@@H]3CCC4=CC(=O)CC[C@@H]4[C@H]3CC[C@@]21CC` [Levonorgestrel] it was -8.15; in that of `COCCCOc1cc(C[C@@H](C[C@H](N)[C@@H](O)C[C@H](C(=O)NCC(C)(C)C(N)=O)C(C)C)C(C)C)ccc1OC` [Aliskiren hemifumarate], -4.92.

`COc1cc2nc(N3CCN(C(=O)c4ccco4)CC3)nc(N)c2cc1OC` [Prazosin hydrochloride]: the “activity during first hour” value is -3.12.

As to `CNS(=O)(=O)Cc1ccc2[nH]cc(CCN(C)C)c2c1` [Sumatriptan succinate], the “activity during first hour” value worked out at 7.71. In the case of `CCCCNc1cc(C(=O)O)cc(S(N)(=O)=O)c1Oc1ccccc1` [Bumetanide] it was 3.74; in that of `CC(C)c1nc(CN(C)C(=O)N[C@H](C(=O)N[C@@H](Cc2ccccc2)C[C@H](O)[C@H](Cc2ccccc2)NC(=O)OCc2cncs2)C(C)C)cs1` [Ritonavir], -0.488; in that of `CCOc1cc(CC(=O)N[C@@H](CC(C)C)c2ccccc2N2CCCCC2)ccc1C(=O)O` [Repaglinide], 5.41. For `COc1cc2nc(N3CCN(C(=O)C4COc5ccccc5O4)CC3)nc(N)c2cc1OC` (stereo not given) [Doxazosin mesylate], the “activity during first hour” value is -2.96. In the case of `CC(C)C(=O)OCC(=O)[C@@]12O[C@H](C3CCCCC3)O[C@@H]1C[C@H]1[C@@H]3CCC4=CC(=O)C=C[C@]4(C)[C@H]3[C@@H](O)C[C@@]12C` [Ciclesonide] it was -9.57.

As for `C[C@]12CC[C@@H]3c4ccc(O)cc4C[C@@H](CCCCCCCCC[S+]([O-])CCCC(F)(F)C(F)(F)F)[C@H]3[C@@H]1CC[C@@H]2O` (stereo not given in full), the “activity during first hour” value worked out at 7.08. In the case of `CCOC(=O)N1CCC(=C2c3ccc(Cl)cc3CCc3cccnc32)CC1` [Loratidine] it was -17; in that of `COc1cc2ncnc(Nc3ccc(F)c(Cl)c3)c2cc1OCCCN1CCOCC1` [Iressa], -5.98; in that of `CN(C)CCc1c[nH]c2ccc(Cn3cncn3)cc12` [Rizatriptan benzoate], -2.37. As to `N#Cc1ccc(C(c2ccc(C#N)cc2)n2cncn2)cc1` [Letrozole], the “activity during first hour” value was -3.63. As for `O=c1n(CCCN2CCN(c3cccc(Cl)c3)CC2)nc2ccccn12` [Trazodone hydrochloride], the figure is -0.623; as for `CN1CCN(CCCN2c3ccccc3Sc3ccc(Cl)cc32)CC1` [Prochlorperazine dimaleate], 10.4; as for `C[C@@H](O[C@H]1OCCN(Cc2n[nH]c(=O)[nH]2)[C@H]1c1ccc(F)cc1)c1cc(C(F)(F)F)cc(C(F)(F)F)c1` [Aprepitant], -7.38. As for `N#C[C@@H]1C[C@@H]2C[C@@H]2N1C(=O)[C@@H](N)C12CC3CC(CC(O)(C3)C1)C2` [Saxagliptin hydrochloride], the figure is 1.74; as for `COc1ccc(-c2ccc3cc(C(=O)O)ccc3c2)cc1C12CC3CC(CC(C3)C1)C2` [Adapalene], -0.0907. As for `CC(C)c1ccc2oc3nc(N)c(C(=O)O)cc3c(=O)c2c1` [Amlexanox], the figure is 6.6; as for `O=C(O)C[C@H](O)C[C@H](O)/C=C/c1c(C2CC2)nc2ccccc2c1-c1ccc(F)cc1` [Pitavastatin calcium], -0.557; as for `Cc1nc(Nc2ncc(C(=O)Nc3c(C)cccc3Cl)s2)cc(N2CCN(CCO)CC2)n1` [Dasatinib], -11.4.

As to `C/C(O)=C(\C#N)C(=O)Nc1ccc(C(F)(F)F)cc1` [Teriflunomide], the “activity during first hour” value was -8.27. As for `Nc1ncn([C@H]2C[C@H](O)[C@@H](CO)O2)c(=O)n1` [Decitabine], the figure is 0.325; as for `C=CC(=O)N1CCC[C@@H](n2nc(-c3ccc(Oc4ccccc4)cc3)c3c(N)ncnc32)C1` [Ibrutinib], -6.62.

Regarding `CN1CC2c3ccccc3Oc3ccc(Cl)cc3C2C1` (stereo not given) [Asenapine maleate], the “activity during first hour” value was determined as 38.5. As for `NS(=O)(=O)c1cc(C(=O)O)c(NCc2ccco2)cc1Cl` [Furosemide], the “activity during first hour” value was 5.98. In the case of `CN(C)C(=N)NC(=N)N` [Metformin hydrochloride], the “activity during first hour” value was -6.37. As for `NS(=O)(=O)Cc1noc2ccccc12` [Zonisamide], the figure is 3.75. As for `CC[C@H]1OC(=O)[C@H](C)[C@@H](O[C@H]2C[C@@](C)(OC)[C@@H](O)[C@H](C)O2)[C@H](C)[C@@H](O[C@@H]2O[C@H](C)C[C@H](N(C)C)[C@H]2O)[C@](C)(O)C[C@@H](C)CN(C)[C@H](C)[C@@H](O)[C@]1(C)O` [Azithromycin], the figure is -12.2. As for `Nc1ccn([C@@H]2O[C@H](CO)[C@@H](O)C2(F)F)c(=O)n1` [Gemcitabine hydrochloride], the figure is -4.38. On to `O=C1CCc2cc(OCCCCc3nnnn3C3CCCCC3)ccc2N1` [Cilostazol], for which the “activity during first hour” value came to 10.3. As for `CN1CC(=O)N2[C@H](c3ccc4c(c3)OCO4)c3[nH]c4ccccc4c3C[C@@H]2C1=O` [Tadalafil], the figure is 11.

The values above are taken from the supplement of paper PMC9023506.
